# PubChem BioAssay (NCATS)
# Inconclusive results are not listed. A call without a number means that no potency is given here. Calls of active or inactive are those of the source. Unless noted, the call rests on the fitted dose curve; in most records, active means well fitted curve in the direction sought with a large enough effect; inconclusive means small, poorly fitted or top-dose-only effect, or another doubt; inactive means no such curve, though single readings can be large; an effect the other way counts as inactive or inconclusive.
# Legend:
# [1] = target: Calcium and integrin-binding protein 1 (Homo sapiens) (UniProt Q99828); test: Confirmatory qHTS for Identification of Calcium Integrin Binding Protein 1 (CIB1) Competitor (AID 1508617); further: nearly all actives have a fitted effect of over 65% in size; further: potency means the concentration at half of the fitted maximal effect
# Method in brief: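 Confirmatory qHTS measures displacement of a FITC-alphaIIb peptide (100 nM) from CIB1-GST (1 uM) by fluorescence polarization. Calcium-containing HEPES buffer, pH 7.4; two 15 min room-temperature incubations.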
# [2] = target: Calcium and integrin-binding protein 1 (Homo sapiens) (UniProt Q99828); test: Primary qHTS for Identification of Calcium Integrin Binding Protein 1 (CIB1) Competitor (AID 1508620); further: potency means the concentration at half of the fitted maximal effect;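 on activity change, negative = inhibition: GST tagged CIB1 binding a fluorescein labelled alphaIIb integrin peptide tracer; top concentration of the series differs between compounds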
# Method in brief: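 Fluorescence polarization competition: CIB1-GST (1 uM final) preincubated with compound 15 min at room temperature, then FITC-labeled alphaIIb peptide (100 nM final) added for another 15 min. Polarization read at Ex 480/Em 540.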
# [3] = qHTS for Inhibitors of Ubiquitin-specific Protease USP2a Using CHOP2 as the Reporter: K633 Counterscreen (AID 652168)
# Method in brief: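 Detection-system control: fluorescence of K48-linked DiUb-4IQF substrate (100 nM as added) tracked over time, Ex 525/Em 598, with pinned compounds and no enzyme, in pH 8 Tris buffer containing beta-mercaptoethanol and 0.05% Chaps.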
# [4] = qHTS for Inhibitors of Ubiquitin-specific Protease USP2a Using CHOP2 as the Reporter: Cytotox Assay (AID 652170);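 further: HCT116 human colon cancer cells at 600 per well; nearly all actives have a fitted effect of over 70% in size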
# Method in brief: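 Cytotoxicity read as ATP luminescence (CellTiter-Glo) after 72 hr compound treatment at 37 deg C. Cells: HCT116, 600/well in DMEM plus 10% FBS. Normalization between DMSO-treated cells and cell-free wells.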
# [5] = target: Ubiquitin carboxyl-terminal hydrolase 2 (Homo sapiens) (UniProt O75604); test: qHTS for Inhibitors of Ubiquitin-specific Protease USP2a Using CHOP2 as the Reporter: K484 Substrate (AID 652173);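 further: cleavage of internally quenched K48 di-ubiquitin substrate measured as rising fluorescence over time; nearly all actives have a fitted effect of over 70% in size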
# Method in brief: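 Kinetic fluorescence (Ex 525/Em 598) tracked cleavage of an internally quenched K48 di-ubiquitin substrate, added as a 100 nM solution. The enzyme was added as a 5 nM USP2 solution before compound pinning, with no-enzyme controls. Buffer: Tris pH 8, beta-mercaptoethanol, CHAPS.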
# [6] = target: Rap guanine nucleotide exchange factor 3 (Homo sapiens) (UniProt O95398); test: Confirmatory qHTS for agonist of cAMP-regulated guanine nucleotide exchange factor 3 (EPAC1) (AID 1645881);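 further: EPAC1 catalysed release of BODIPY-GDP from Rap1B seen as fluorescence loss; nearly all actives have a fitted effect of over 75% in size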
# [7] = target: Rap guanine nucleotide exchange factor 4 (Homo sapiens) (UniProt Q8WZA2); test: Confirmatory qHTS for agonist of cAMP-regulated guanine nucleotide exchange factor 4 (EPAC2) (AID 1645884);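 further: nucleotide exchange releases bodipy-GDP from Rap1 and this lowers its fluorescence; nearly all actives have a fitted effect of over 65% in size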
# [8] = target: Rap guanine nucleotide exchange factor 3 (Homo sapiens) (UniProt O95398); test: Counterscreen qHTS for antagonist of cAMP-regulated guanine nucleotide exchange factor 3 (EPAC1) (AID 1645888);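 further: fluorescence loss as bound BODIPY-GDP is released from Rap1B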
# Method in brief: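 Measured: fluorescence of BODIPY-GDP bound to Rap1B, which falls as exchange proceeds. Conditions include 50 uM competing GDP, 5 and 30 min reads, and a later cAMP challenge for antagonist detection.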
# [9] = Confirmation and Secondary Assay for Modulators of Hemoglobin Beta Chain Splicing at IVS2 654 locus (AID 910);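 further: per-well total GFP intensity by laser scanning cytometry after 2-day treatment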
# Method in brief: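 HeLa cells stably carrying EGFP interrupted by mutant beta-globin IVS2-654 intron (CMV-driven) were treated with compound for 2 days at 37C; corrected splicing was scored as total peak GFP intensity per well (488 nm excitation, 500-520 nm emission).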
# [10] = Confirmation and Secondary Assay for Modulators of Hemoglobin Beta Chain Splicing at IVS2 705 locus (AID 930);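 further: HeLa cells stably expressing the EGFP-705 splicing reporter; GFP fluorescence per well restored by corrected splicing of the IVS2-705 intron in EGFP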
# Method in brief: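 Splice-correction reporter: EGFP cDNA split by beta-globin intron 2 bearing the 705 mutation, stably in HeLa. Compound incubation 2 days, 37C; fluorescent objects 5-250 µm summed per well.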
# [11] = qHTS Assay for Lipid Storage Modulators (AID 1519; calls by dose curve); conditions: Drosophila S3 cells, BODIPY lipid droplet/cell ratio, laser cytometry, cells loaded with oleic acid
# Method in brief: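 Cells seeded at 5,000 per well were treated with compounds over a concentration series and loaded with oleic acid (400 uM, as added). Lipid droplet fluorescence (488 nm excitation, 500-530 nm channel) was read by laser-scanning cytometry and normalized to 20 uM Triacsin C.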
# Sequence of Calcium and integrin-binding protein 1 (Homo sapiens) (Q99828 whole entry, looked up): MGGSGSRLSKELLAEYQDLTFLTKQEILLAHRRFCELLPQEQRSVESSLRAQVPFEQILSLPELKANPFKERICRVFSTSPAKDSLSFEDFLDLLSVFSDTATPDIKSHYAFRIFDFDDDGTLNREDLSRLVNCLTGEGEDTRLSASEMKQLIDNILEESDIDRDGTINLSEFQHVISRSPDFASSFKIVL
# Sequence of Rap guanine nucleotide exchange factor 3 (Homo sapiens) (O95398 whole entry, looked up): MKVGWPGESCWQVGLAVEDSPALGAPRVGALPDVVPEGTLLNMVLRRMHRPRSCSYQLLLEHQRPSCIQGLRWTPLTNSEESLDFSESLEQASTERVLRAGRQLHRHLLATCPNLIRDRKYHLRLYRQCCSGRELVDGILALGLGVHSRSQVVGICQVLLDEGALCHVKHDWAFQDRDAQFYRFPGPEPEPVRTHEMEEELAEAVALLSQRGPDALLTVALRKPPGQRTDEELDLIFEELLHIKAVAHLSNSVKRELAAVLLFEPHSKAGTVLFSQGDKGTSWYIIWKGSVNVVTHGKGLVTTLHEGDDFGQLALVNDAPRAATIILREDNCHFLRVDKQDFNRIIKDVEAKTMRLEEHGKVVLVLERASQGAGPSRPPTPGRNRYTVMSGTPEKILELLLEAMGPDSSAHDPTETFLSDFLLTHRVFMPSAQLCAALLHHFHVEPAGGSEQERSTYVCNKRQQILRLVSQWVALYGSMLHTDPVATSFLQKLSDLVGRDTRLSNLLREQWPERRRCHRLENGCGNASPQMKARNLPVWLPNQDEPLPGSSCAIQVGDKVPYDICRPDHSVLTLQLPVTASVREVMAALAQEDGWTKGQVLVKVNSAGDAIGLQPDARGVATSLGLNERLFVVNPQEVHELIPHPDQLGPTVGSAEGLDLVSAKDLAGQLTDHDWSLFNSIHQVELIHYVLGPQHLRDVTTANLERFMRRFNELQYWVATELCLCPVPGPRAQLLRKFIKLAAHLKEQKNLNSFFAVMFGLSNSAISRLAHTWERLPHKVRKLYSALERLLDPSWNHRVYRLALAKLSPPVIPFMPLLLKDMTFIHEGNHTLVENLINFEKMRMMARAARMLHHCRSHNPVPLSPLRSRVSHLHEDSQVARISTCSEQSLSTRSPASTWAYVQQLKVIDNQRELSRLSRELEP
# Sequence of Ubiquitin carboxyl-terminal hydrolase 2 (Homo sapiens) (O75604 whole entry, looked up): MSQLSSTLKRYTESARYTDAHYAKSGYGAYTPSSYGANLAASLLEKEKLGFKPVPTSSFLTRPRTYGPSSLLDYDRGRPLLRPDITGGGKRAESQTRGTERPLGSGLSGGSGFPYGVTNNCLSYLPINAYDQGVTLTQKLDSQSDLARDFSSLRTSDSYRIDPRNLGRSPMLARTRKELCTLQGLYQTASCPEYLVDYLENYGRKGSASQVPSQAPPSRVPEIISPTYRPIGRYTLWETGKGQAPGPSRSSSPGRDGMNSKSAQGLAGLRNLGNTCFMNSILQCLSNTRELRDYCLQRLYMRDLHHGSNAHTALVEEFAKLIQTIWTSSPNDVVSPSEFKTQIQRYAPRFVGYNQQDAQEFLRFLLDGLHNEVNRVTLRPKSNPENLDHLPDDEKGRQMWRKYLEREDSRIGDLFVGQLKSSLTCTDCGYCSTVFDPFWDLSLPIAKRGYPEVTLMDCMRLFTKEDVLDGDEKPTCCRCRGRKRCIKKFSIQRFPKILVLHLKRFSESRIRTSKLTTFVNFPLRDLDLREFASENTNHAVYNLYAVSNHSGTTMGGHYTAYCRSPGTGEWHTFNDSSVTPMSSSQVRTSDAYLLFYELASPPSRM
# Sequence of Rap guanine nucleotide exchange factor 4 (Homo sapiens) (Q8WZA2 whole entry, looked up): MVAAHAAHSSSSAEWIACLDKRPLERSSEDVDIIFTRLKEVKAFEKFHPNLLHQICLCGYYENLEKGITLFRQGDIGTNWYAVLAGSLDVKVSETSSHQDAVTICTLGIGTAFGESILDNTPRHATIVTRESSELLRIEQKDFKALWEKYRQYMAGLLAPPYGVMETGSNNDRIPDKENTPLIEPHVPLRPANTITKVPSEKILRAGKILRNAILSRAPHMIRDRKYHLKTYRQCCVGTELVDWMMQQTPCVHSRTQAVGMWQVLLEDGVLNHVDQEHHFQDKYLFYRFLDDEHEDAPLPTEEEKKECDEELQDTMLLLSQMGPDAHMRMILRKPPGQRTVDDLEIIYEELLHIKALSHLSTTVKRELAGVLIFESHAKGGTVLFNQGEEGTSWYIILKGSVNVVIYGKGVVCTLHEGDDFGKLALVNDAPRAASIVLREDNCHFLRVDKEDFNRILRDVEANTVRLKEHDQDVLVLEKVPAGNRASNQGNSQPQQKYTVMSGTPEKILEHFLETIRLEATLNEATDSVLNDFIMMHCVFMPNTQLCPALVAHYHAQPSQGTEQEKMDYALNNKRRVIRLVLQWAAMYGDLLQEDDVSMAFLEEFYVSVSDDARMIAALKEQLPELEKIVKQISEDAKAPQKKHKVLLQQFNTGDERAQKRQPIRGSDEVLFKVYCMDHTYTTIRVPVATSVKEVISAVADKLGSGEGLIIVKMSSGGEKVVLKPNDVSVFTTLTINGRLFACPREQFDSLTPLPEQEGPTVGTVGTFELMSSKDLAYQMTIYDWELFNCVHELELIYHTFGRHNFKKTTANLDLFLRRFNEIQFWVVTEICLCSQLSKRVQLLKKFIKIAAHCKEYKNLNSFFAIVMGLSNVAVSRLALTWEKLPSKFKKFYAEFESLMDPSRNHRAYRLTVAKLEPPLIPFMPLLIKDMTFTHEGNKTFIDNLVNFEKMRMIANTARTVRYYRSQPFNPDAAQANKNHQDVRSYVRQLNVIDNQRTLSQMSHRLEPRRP
structure (smiles),measurement,setting,value
O=C1CCCC2=C1C1(CCOCC1)N=C(Nc1nc3ccccc3o1)N2,Potency,[1],inactive
CCOc1ccc(CCNC(=O)c2cc3ccccc3n2Cc2ccc(Cl)c(F)c2)cc1OCC,Potency,[2],inactive
CC(=O)N1CCc2cc(S(=O)(=O)N3CCN(S(=O)(=O)c4c(F)cccc4F)CC3)ccc21,Potency,[2],inactive
N#Cc1ccc(N[S+](=O)([O-])c2ccc(Nc3nc(-c4ccccc4)cs3)cc2)cc1,outcome,[3],inactive
same,Potency,[4],inactive
same,Potency,[5],inactive
same,Potency,[1],44.7 µM (active)
CC(=O)NC(c1cccs1)c1cc(Br)c2cccnc2c1O (stereo not given),Potency,[1],inactive
same,Potency,[2],inactive
same,outcome,[6],inactive
same,activation,[7],0% [at 17.1 µM] (inactive)
same,outcome,[8],inactive
CC(=O)Nc1sc2c(c1-c1ccc(N[S+](C)(=O)[O-])cc1)CCNC2,Potency,[2],inactive
O=C1c2ccccc2C(=O)N1c1cccc(Cl)c1,Potency,[2],inactive
Cc1cccc(-c2ccc3ncnc(N(C)Cc4ccco4)c3c2)c1,Potency,[2],inactive
O=C1CCCC2=C1C(c1ncccc1C(F)(F)F)N=C(Nc1nc3ccccc3o1)N2 (stereo not given),Potency,[1],inactive
Cc1ccc(OCCn2c3c(c4ccccc42)CCN(C(=O)C2CCCCC2)C3)cc1,Potency,[2],inactive
CCCCN(C)C(=O)Cn1nc(-c2ccc(C(C)=O)cc2)ccc1=O,Potency,[2],inactive
O=C1CCCC2=C1C1(CCCOC1)N=C(Nc1nc3ccccc3o1)N2 (stereo not given),Potency,[1],inactive
Cc1ccc2nc3sc(C(=O)NCc4ccco4)cc3cc2c1,Potency,[1],inactive
same,Potency,[2],inactive
O=C1c2ccccc2NC(c2ccc(-c3ccc(-c4ccccc4)cc3)o2)N1O (stereo not given),Potency,[2],inactive
c1ccc(-n2ccc(-c3nnc4n3CCCCC4)c2)cc1,Potency,[1],50.1 µM (active)
same,Potency,[2],79.4 µM (active)
NC[C@@H](O)c1ccc(O)c(O)c1,outcome,[9],inactive
same,outcome,[10],inactive
same,"activity change, negative = inhibition",[11]; at 57.5 µM (top of the series),7.77% (inactive)
same,max response,[11]; measured here: cell count channel max response,7.41%
same,max response,[11]; measured here: lipid channel max response,16.7%
same,Potency,[1],inactive
same,Potency,[2],inactive
NC(=O)C1CCN(c2ncc(Br)s2)CC1,Potency,[1],50.1 µM (active)
same,Potency,[2],39.8 µM (active)
Cc1ccc(CNc2ncnc3ccc(-c4ccc([C@@H](C)O)o4)cc23)o1,Potency,[1],inactive
same,Potency,[2],inactive
Cc1cc(C)nc(NC(=S)N2CCN(c3cc(Cl)cc(C(F)(F)F)c3)CC2)c1,Potency,[2],inactive
COc1ccc(C2Nc3ccccc3C(=O)N2Cc2ccccc2)cc1COc1cccc(C(F)(F)F)c1 (stereo not given),Potency,[2],inactive
COc1cccc(C2c3c(ncn(-c4ccc(C#N)cc4)c3=N)Oc3ccc4ccccc4c32)c1 (stereo not given),Potency,[2],inactive
Cc1ccc(CC(=O)Nc2nc(-c3ccc4c(c3)CCN4C(=O)c3ccccc3C)c(C)s2)cc1C,Potency,[2],inactive
Cc1cc2c(s1)c1cnn(Cc3cc(F)cc(F)c3)c(=O)c1n2C,Potency,[2],inactive
